# Experimental data as given in PubChem BioAssay (EPA / NIEHS).
# Records with an inconclusive call do not appear. Activity calls are given as the source filed them. Rule for the calls, unless noted: active = hit-call score of the fitted dose curve at least 0.9, where 1 is the maximum; inactive = score below 0.9.
# Experiments:
# [1] = CCTE_Harrill_HTTr_Viability_MCF7: CCTE's 6-hour Cell Viability Assessment for the High-Throughput Transcriptomics (HTTr) Platform, in MCF-7 cells cultured in DMEM + 10% fetal bovine serum, Harrill Lab (AID 2284010)
# Summary of the method: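 Viability measured through PI dye exclusion by high-content imaging at 6 h post-dosing.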
# [2] = CCTE_Harrill_HTTr_Apoptosis_MCF7: CCTE's 6-hour Apoptosis Assessment for the High-Throughput Transcriptomics (HTTr) Platform, in MCF-7 cells cultured in DMEM + 10% fetal bovine serum, Harrill Lab (AID 2284011)
# Summary of the method: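 Read-out: CellEvent Caspase 3/7 Green signal by high content imaging, gain-of-signal indicating apoptosis. MCF-7 cells, DMEM + 10% FBS, eight-point dilution series, 6 h exposure. Curves fitted bidirectionally relative to DMSO negative control.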
# [3] = CCTE_Shafer_MEA_acute_burst_number: CCTE's Neural Acute Assay for Single-Electrode Bursts, Shafer Lab (AID 2284013)
# Summary of the method: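 Primary rat cortical neurons on 16-electrode MEA wells, treated on DIV 13 or 15 with compound at 0.03-40 uM. Single-electrode burst count from 40-min recordings at 37 C before and after exposure; percent change from baseline per well, DMSO negative control.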
# [4] = CCTE_Shafer_MEA_acute_burst_duration_mean: CCTE's Neural Acute Assay for Mean Burst Duration, Shafer Lab (AID 2284014);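 note: hits are decreases in mean burst duration relative to DMSO controls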
# Summary of the method: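 Rat primary cortical neurons on 48-well MEA, treated at DIV 13 or 15 with 0.03-40 uM in at least 3 wells. Value is percent change in mean burst duration, comparing 40 min recordings at 37 C before and during exposure.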
# [5] = CCTE_Shafer_MEA_acute_per_burst_spike_number_mean: CCTE's Neural Acute Assay for Average Number of Spikes Per Burst, Shafer Lab (AID 2284015);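 note: hits are decreases in mean spikes per burst versus baseline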
# Summary of the method: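 Rat primary cortical neurons on 48-well MEAs (DIV 13 or 15) were treated with 0.03-40 uM compound at 37 C. Mean spikes per burst over 40 min were recorded before and after exposure and expressed as percent change from baseline, relative to DMSO.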
# [6] = CCTE_Shafer_MEA_acute_interburst_interval_mean: CCTE's Neural Acute Assay for Mean Interburst Interval, Shafer Lab (AID 2284016);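 note: percent change of mean interburst interval versus each well's own pre-dose baseline; curves fitted for decrease in interburst interval relative to DMSO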
# Summary of the method: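 Rat primary cortical neurons on 48-well MEAs at DIV 13 or 15 were exposed acutely to 0.03-40 uM. Spikes detected at 8x rms noise, 37 C. Mean interburst interval from 40 min recordings expressed as percent change from 40 min pre-treatment baseline.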
# [7] = CCTE_Shafer_MEA_acute_burst_percentage_mean: CCTE's Neural Acute Assay for Percentage of Spikes in a Burst, Shafer Lab (AID 2284017);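 for AC50: curve fitted for loss of signal so potency reflects decreased burst percentage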
# Summary of the method: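 Primary rat cortical neurons on 48-well MEA plates, treated on DIV 13 or 15 at 0.03-40 uM. Spikes detected at 8x rms noise at 37C; percent change from 40-min baseline to 40-min post-dose recording, fitted versus DMSO.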
# [8] = CCTE_Shafer_MEA_acute_burst_percentage_std: CCTE's Neural Acute Assay for Standard Deviation of Burst Percentage, Shafer Lab (AID 2284018);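 note: fitted in the negative direction so actives lower burst percentage SD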
# Summary of the method: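 Rat primary cortical neurons on 48-well MEAs, DIV 13 or 15, 37 C. 40-min baseline then 40-min recording with compound (0.03-40 uM); well-level SD of per-electrode burst spike percentage, expressed as percent change from baseline.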
# [9] = CCTE_Shafer_MEA_acute_per_network_burst_spike_number_mean: CCTE's Neural Acute Assay for Average Number of Spikes in a Network Burst, Shafer Lab (AID 2284019);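 for AC50: curve fitted for loss of signal so actives reduce spikes per network burst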
# Summary of the method: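 Rat primary cortical neurons on 48-well MEA at DIV 13 or 15, 37 C; compounds 0.03-40 uM, at least three wells each. 40-min baseline then 40-min exposure recording; percent change in mean spikes per network burst.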
# [10] = CCTE_Shafer_MEA_acute_per_network_burst_spike_number_std: CCTE's Neural Acute Assay for Standard Deviation of Number of Spikes in a Network Burst, Shafer Lab (AID 2284020);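 note: fitted for decrease in spike-number SD versus DMSO so actives lower it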
# Summary of the method: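 Rat primary cortical neurons on 48-well MEA (16 electrodes/well), treated DIV 13 or 15 at 0.03-40 uM, ≥3 wells per compound. 40 min recordings at 37 C before and after dosing; value is percent change in network-burst spike-number SD, negative direction vs DMSO.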
# [11] = CCTE_Shafer_MEA_acute_per_network_burst_electrodes_number_mean: CCTE's Neural Acute Assay for Mean Number of Electrodes in a Network Burst, Shafer Lab (AID 2284021);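 note: curves fitted for decreases only so hits reduce electrodes per burst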
# Summary of the method: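 Readout: % change in mean electrodes active per network burst, post- vs pre-treatment, each well. Spikes detected at 8x rms noise after 300-5000 Hz band-pass; rat cortical cultures, DIV 13/15, compounds 0.03-40 uM, DMSO baseline.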
# [12] = CCTE_Shafer_MEA_acute_cross_correlation_area: CCTE's Neural Acute Assay for Area of Cross Correlation, Shafer Lab (AID 2284024);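 note: area under pooled inter-electrode spike cross-correlation near zero lag as percent change from own baseline; curves fitted for loss of cross-correlation area so actives lower synchrony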
# Summary of the method: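 Rat cortical cultures, DIV 13/15, MEA; spikes detected at 8x rms noise (300-5000 Hz band-pass). Compound 0.03-40 uM, ≥3 wells each. Readout: % change in pooled inter-electrode cross-correlation area vs own baseline; DMSO negative control.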
# [13] = CCTE_Shafer_MEA_acute_cross_correlation_HWHM: CCTE's Neural Acute Assay for Cross Correlation at Half Width at Half Maximum, Shafer Lab (AID 2284026);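 note: percent change per well from pre-dose baseline in spike cross-correlogram half width; hits are a decrease in cross-correlogram half width relative to DMSO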;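 for outcome: spontaneous network firing of rat primary cortical neurons on multiwell microelectrode arrays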
# Summary of the method: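 Read-out: half width at half maximum of action-potential cross-correlogram, percent change versus pre-treatment baseline, fitted in loss direction against DMSO. Rat cortical cultures, DIV 13 or 15, dosed 0.03-40 uM, 40-min recordings at 37 C.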
# [14] = CCTE_Shafer_MEA_acute_synchrony_index: CCTE's Neural Acute Assay for Synchrony, Shafer Lab (AID 2284027);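 note: network synchrony index of spontaneous spiking in primary rat cortical neurons on MEAs; fitted for loss of signal so actives lower synchrony relative to DMSO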
# Summary of the method: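 Spontaneous firing of mature rat cortical networks is captured extracellularly on microelectrode arrays at 37 C, with wells needing ≥10 active electrodes. Each compound (0.03-40 uM) is judged by the change in synchrony index from baseline over 40 min.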
# [15] = target: Estrogen receptor (Homo sapiens) (UniProt P03372); assay: CCTE_Deisenroth_AIME_384WELL_LUC_Active: CCTE's 384-well Estrogen Receptor Transactivation Assay with AIME metabolic competence (ERTA luciferase; metabolism positive), Deisenroth Lab (AID 2284030; active = hit-call score of the fitted dose curve at least 0.9, where 1 is the maximum)
# Summary of the method: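 Readout: bioluminescent luciferase induction in VM7Luc4E2 cells 24 hour after receiving medium from a 2 h rat hepatic S9 (induced, alginate microsphere) metabolism step. Concentrations 0.002 - 200 uM; activity scaled to 17beta-estradiol positive control.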
# Sequence of Estrogen receptor (Homo sapiens) (P03372 whole entry, looked up): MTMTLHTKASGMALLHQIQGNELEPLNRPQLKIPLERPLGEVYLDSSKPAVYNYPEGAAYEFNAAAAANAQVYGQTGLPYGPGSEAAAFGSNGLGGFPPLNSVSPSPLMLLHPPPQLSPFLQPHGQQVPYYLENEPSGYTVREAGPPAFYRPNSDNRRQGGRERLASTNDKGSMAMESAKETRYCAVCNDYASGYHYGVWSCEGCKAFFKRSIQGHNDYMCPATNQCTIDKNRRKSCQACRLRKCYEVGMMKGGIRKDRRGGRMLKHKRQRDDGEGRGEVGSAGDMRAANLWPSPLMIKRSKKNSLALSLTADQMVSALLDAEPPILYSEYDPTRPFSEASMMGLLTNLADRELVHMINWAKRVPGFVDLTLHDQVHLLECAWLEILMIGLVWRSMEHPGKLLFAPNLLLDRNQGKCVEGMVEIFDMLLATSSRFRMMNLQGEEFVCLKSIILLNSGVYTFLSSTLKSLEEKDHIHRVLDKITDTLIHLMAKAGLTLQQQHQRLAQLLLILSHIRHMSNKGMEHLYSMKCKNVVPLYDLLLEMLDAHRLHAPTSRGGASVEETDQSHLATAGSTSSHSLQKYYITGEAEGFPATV
smiles,measurement,setting,value
OC(c1ccc(Cl)cc1)(c1ccc(Cl)cc1)C(Cl)(Cl)Cl,AC50,[1],38.6 µM (active)
same,outcome,[2],inactive
same,AC50,[3],2.08 µM (active)
same,outcome,[4],inactive
same,outcome,[5],inactive
same,outcome,[6],inactive
same,AC50,[7],4.81 µM (active)
same,outcome,[8],inactive
same,outcome,[9],inactive
same,AC50,[10],20 µM (active)
same,AC50,[11],20 µM (active)
same,outcome,[12],inactive
same,AC50,[13],5.32 µM (active)
same,AC50,[14],8.65 µM (active)
CC1(C)CCC(=Cc2ccc(Cl)cc2)C1(O)Cn1cncn1 (stereo not given),outcome,[1],inactive
same,outcome,[2],inactive
same,outcome,[3],inactive
same,outcome,[4],inactive
same,outcome,[5],inactive
same,outcome,[6],inactive
same,outcome,[7],inactive
same,outcome,[8],inactive
same,outcome,[9],inactive
same,outcome,[10],inactive
same,outcome,[11],inactive
same,outcome,[12],inactive
same,outcome,[13],inactive
same,outcome,[14],inactive
COc1cc(Cl)c(OC)cc1Cl,outcome,[1],inactive
same,outcome,[2],inactive
CCCC(=NOCC)C1=C(O)CC(CC(C)SCC)CC1=O (stereo not given),outcome,[1],inactive
same,outcome,[2],inactive
same,outcome,[3],inactive
same,AC50,[4],31 µM (active)
same,AC50,[5],29.1 µM (active)
same,outcome,[6],inactive
same,AC50,[7],27.7 µM (active)
same,outcome,[8],inactive
same,AC50,[9],20.1 µM (active)
same,AC50,[10],25.4 µM (active)
same,outcome,[11],inactive
same,outcome,[12],inactive
same,AC50,[13],30.7 µM (active)
same,AC50,[14],28.2 µM (active)
same,outcome,[15],inactive
CCOc1nc(F)cc2nc(S(=O)(=O)Nc3c(Cl)cccc3Cl)nn12,outcome,[1],inactive
same,outcome,[2],inactive
same,outcome,[3],inactive
same,outcome,[4],inactive
same,outcome,[5],inactive
same,outcome,[6],inactive
same,outcome,[7],inactive
same,outcome,[8],inactive
same,outcome,[9],inactive
same,outcome,[10],inactive
same,outcome,[11],inactive
same,outcome,[12],inactive
same,outcome,[13],inactive
same,outcome,[14],inactive
CCCCC(O)(Cn1cncn1)c1ccc(Cl)cc1Cl (stereo not given),outcome,[1],inactive
same,outcome,[2],inactive
same,outcome,[3],inactive
same,outcome,[4],inactive
same,outcome,[5],inactive
same,outcome,[6],inactive
same,outcome,[7],inactive
same,outcome,[8],inactive
same,outcome,[9],inactive
same,outcome,[10],inactive
same,outcome,[11],inactive
same,outcome,[12],inactive
same,outcome,[13],inactive
same,outcome,[14],inactive
COC(=O)c1c(C(F)F)nc(C(F)(F)F)c(C2=NCCS2)c1CC(C)C,outcome,[1],inactive
same,outcome,[2],inactive
